# From PubChem BioAssay AID492998 (Southern Research Specialized Biocontainment Screening …, 2010)
# Hit rate of the full screen: of about 2,300 compounds, about 550 (24%) were called active. No rule for the calls is given here. A selection follows. Measured potencies and affinities stand elsewhere.
# Assay: Vero E6 cell cytotoxicity, dose response, cytotoxicity control for non-replicating M. tuberculosis project, secondary assay (AID 492998)
# Conditions: series mostly up to 20 µM
row,Structure (SMILES),outcome
1,COc1c[nH]n(C2CCCCC2)c(=O)c1=O,inactive
2,CCCN(Cc1nnc(-c2ccccc2Cl)o1)C(=O)c1cc([N+](=O)[O-])cc([N+](=O)[O-])c1,inactive
3,Cc1ccc(NC(=O)COc2ccc3c(c2)CCC3)nc1,inactive
4,COc1ccc(CNC(=O)c2cc3cccc(O)c3oc2=N)cc1,inactive
5,CCc1ccc(N2NC(=O)/C(=C/C=C/c3ccco3)C2=O)cc1,inactive
6,O=C(COc1cccc2ccccc12)Nc1nc2ccccc2[nH]1,inactive
7,CC1Cc2cc(/C=C3/SC(=S)NC3=O)ccc2O1 (configuration not stated),inactive
8,Cc1cccc2cc(C#N)c(NCCCn3ccnc3)nc12,inactive
9,c1ccc(-c2nc(NCCCn3ccnc3)c3ccccc3n2)cc1,inactive
10,O=C(COC(=O)CCc1c[nH]c2ccccc12)Nc1cc([N+](=O)[O-])ccc1Cl,inactive
11,Cc1nnc(N/N=C/c2cccc(OCc3ccc(Cl)c(Cl)c3)c2)n1N,inactive
12,CCCCCCC1CC(C)(C(=O)CNc2nncs2)OC1=O (configuration not stated),inactive
13,CCCn1nnc(NC(=O)COc2ccc(CC)cc2)n1,inactive
14,Cc1nc(C(=O)Nc2ccccc2)sc1C(=O)Nc1ccccc1,inactive
15,CNC(=O)c1[nH]cnc1C(=O)Nc1ccc(Cl)cc1,inactive
16,Nc1nnc(Sc2ncccc2[N+](=O)[O-])s1,inactive
17,CC(C)OC(=O)C(C)Oc1ccc(C(=O)NCCc2ccccc2)cc1 (configuration not stated),inactive
18,CC(=O)c1cc2c(ccc3ccccc32)oc1=O,inactive
19,Cn1cccc1/C=C1/C(=O)NC(=S)N(Cc2ccc(F)cc2)C1=O,inactive
20,Cc1ccc(/C=C2/C(=O)NC(=O)N(CCc3ccc(F)cc3)C2=O)s1,inactive
21,O=C1CC(N2CCSCC2)C(=O)N1CCc1ccccc1 (configuration not stated),inactive
22,CCCCSc1nnc(-c2cc(Br)ccc2N)c(=O)[nH]1,inactive
23,O=C(NCCc1cccc(Cl)c1)c1cc2ccccc2oc1=O,inactive
24,Cc1ccc(-c2ccc(/C=N/NC(=O)CN3CCCC3)o2)cc1Cl,inactive

row,Structure (SMILES),outcome
1,COc1ccccc1OCCNC(=O)c1cc([N+](=O)[O-])cc([N+](=O)[O-])c1,inactive
2,O=C(N/N=C/c1ccccn1)c1cc([N+](=O)[O-])cc([N+](=O)[O-])c1,inactive
3,COC(=O)C1=C(C)N(CC2CC2)C(=NCc2cccc(Cl)c2)N[C@H]1c1ccccc1,inactive
4,O=C(COc1ccc(Br)cc1)N/N=C1/SCC(=O)N1Cc1ccccc1,inactive
5,CC(=O)c1c(O)cc(=O)n(-c2ccccc2)c1-c1ccc(C)cc1,inactive
6,CN(C)CCC(=O)N1c2ccccc2Sc2ccc(Cl)cc21,inactive
7,CCOC(=O)c1ccc(NC(=O)NS(=O)(=O)c2ccc(C)cc2)cc1,inactive
8,O=C(OCCCCN1C(=O)c2ccccc2C1=O)c1ccc(Br)o1,inactive
9,O=C(COc1ccc2ccccc2c1)Nc1nccs1,inactive
10,O=C(CCS(=O)(=O)c1ccccc1)Nc1nnc(-c2ccco2)o1,inactive
11,CC(C)Cc1nnc(NC(=O)CCS(=O)(=O)c2ccc(Cl)cc2)s1,inactive
12,COc1ccc(C2(O)CCN(CC(=O)Nc3nc(-c4ccccc4)cs3)CC2)cc1,inactive
13,Cc1cccc(NC(=O)COC(=O)CCc2c[nH]c3ccccc23)c1C,inactive
14,O=C(COC(=O)COc1ccc(Nc2ccccc2)cc1)NCc1ccco1,inactive
15,Cc1cc2n(n1)SC(Nc1ccccc1)N2 (configuration not stated),inactive
16,O=C(Nc1nc2ccccc2[nH]1)c1ccc(F)cc1,inactive
17,c1ccc2[nH]c(NC3=NCCC3)nc2c1,inactive
18,CCOc1ccc(C(=O)Nc2nc3ccccc3[nH]2)cc1OCC,inactive
19,Nc1ccc(C(=O)N/N=C\C=C\c2ccc([N+](=O)[O-])cc2)cc1,inactive
20,CCCOC(=O)c1cc(-c2ccc(C=O)o2)ccc1Cl,inactive
21,CCCCCCCCCCn1cc(C(C)=O)c(=O)[nH]c1=O,inactive
22,CCC(CC)COC(=O)C(C#N)c1nc2ccccc2nc1N1CCN(CC)CC1 (configuration not stated),inactive
23,CC(CCc1ccccc1)NC(=O)COC(=O)c1cccs1 (configuration not stated),inactive
24,COc1ccc(N2C(=O)NC(=O)/C(=C/c3ccc([N+](=O)[O-])s3)C2=O)cc1,inactive

row,Structure (SMILES),outcome
1,O=C(NCCC1=CCCCC1)c1ccc(Br)o1,inactive
2,Cc1n[nH]c(=S)n1/N=C/c1ccc(OCc2ccc(Cl)cc2Cl)cc1,inactive
3,Cc1cc(-c2c(C)[nH]n(-c3ccccc3)c2=O)n[nH]1,inactive
4,O=C1CC(N2CCC(C(=O)N3CCCCC3)CC2)C(=O)N1 (configuration not stated),inactive
5,CCC(=O)c1ccc(OCc2ccc(C(=O)OC)cc2)cc1,inactive
6,CCOC(=O)C1=C(c2ccccc2)NC(N)=NC1c1ccc(OCc2ccc(Cl)cc2)c(OC)c1 (configuration not stated),inactive
7,CCOC(=O)C(=O)NC12CC3CC(CC(C3)C1)C2,inactive
8,COC(=O)c1cc(-c2ccc(OC)cc2)on1,inactive
9,O=C1OC(/C=C/c2ccccc2)=NC/1=C\c1cccnc1,inactive
10,CCC1CCC(c2nnc(-c3ccc([N+](=O)[O-])cc3)o2)CC1 (configuration not stated),inactive
11,O=C(OCc1cccc([N+](=O)[O-])c1)c1ccc2ccccc2n1,inactive
12,O=c1c2c([N+](=O)[O-])cc([N+](=O)[O-])cc2nc2ccccn12,inactive
13,CCCNC(=O)COC(=O)c1cc2c(=O)n3ccccc3nc2s1,inactive
14,CN1/C(=C\C=N\NC(=O)c2cccnc2)C(C)(C)c2ccccc21,inactive
15,O=C(OCC(=O)N1CCc2ccccc2C1)c1cccc([N+](=O)[O-])c1,inactive
16,COc1cc(/C=N/NC(=O)c2ccncc2)ccc1OC(=O)c1cccc(F)c1,inactive
17,CCOC(=O)Nc1cccc(OCC(=O)Nc2ccccc2OC)c1,inactive
18,Clc1cccc(CNCCNCc2cccc(Cl)c2)c1,inactive
19,Clc1ccc(Cl)c(OCCCCNCc2ccccc2)c1,inactive
20,COc1ccc(NC(=O)COc2ccccc2)cc1Cl,inactive
21,Cc1ccc(NC(=O)CCSc2nnc(Cc3ccccc3)o2)cc1,inactive
22,O=S(=O)(c1ccc(OCC2CO2)cc1)c1ccc(OCC2CO2)cc1 (configuration not stated),inactive
23,COc1ccc(CCOC(=O)c2ccc(N)c([N+](=O)[O-])c2)cc1,inactive
24,CCCCN1C(=O)C2(NNc3ccccc3O2)c2ccccc21 (configuration not stated),inactive

row,Structure (SMILES),outcome
1,Cc1ccc(NC(=O)COC(=O)CCc2c[nH]c3ccccc23)cc1[N+](=O)[O-],inactive
2,Cc1cc(NC(=O)c2cc([N+](=O)[O-])cc([N+](=O)[O-])c2)no1,inactive
3,CC(NC(=O)COc1ccc(-c2ccccc2)cc1)C1CCCO1 (configuration not stated),inactive
4,COc1ccc(C(=O)NNC2=C(C(=O)C(F)(F)F)CCC2)cc1,inactive
5,CCCCNC(=O)COC(=O)c1cc(F)c(F)cc1Cl,inactive
6,Clc1ccc(OCCCNCc2ccccc2)c2ccccc12,inactive
7,COc1cc(CNC2CCCC2)cc(Cl)c1OCc1ccc(F)cc1,inactive
8,O=C(Cc1c(F)cccc1Cl)Nc1ncc([N+](=O)[O-])s1,inactive
9,Cc1nc(C)c(/C(O)=C/c2nc3ccccc3oc2=O)s1,inactive
10,Cc1cccc2c(CC(=O)O)noc12,inactive
11,CC(C)(C)c1cc(CN2CCC(O)CC2)cc(C(C)(C)C)c1O,inactive
12,Cc1ccc(-n2sc3ccccc3c2=O)cc1,inactive
13,Cc1ccnc(-n2sc3ccccc3c2=O)n1,inactive
14,Cn1c(=O)c(Oc2ccc(F)cc2)c(O)c2ccccc21,inactive
15,CSC1=N/C(=C\c2ccc3c(c2)OCO3)C(=O)S1,inactive
16,O=C(COC(=O)c1ccc(Br)o1)NCCCc1ccccc1,inactive
17,Cc1ccsc1C(=O)OCC(=O)Nc1nnc(-c2ccccc2)o1,inactive
18,O=C(NC1CCCC1)c1cc(-c2cccs2)on1,inactive
19,Cc1ccccc1C(=O)Nc1nnc(-c2ccco2)o1,inactive
20,Cc1ccc(NC(=O)CCSc2nnc(-c3ccco3)o2)cc1,inactive
21,O=C(Nc1nnc(C2=COCCO2)o1)c1ccc(Cc2ccccc2)cc1,inactive
22,O=C(Nc1ccc(Cl)cc1)C1CCCC1,inactive
23,O=C(O)c1ccc(-n2nc(C(F)(F)F)c3c2CCCC3)cc1,inactive
24,Brc1c(-c2ccc3c(c2)OCO3)nc2ncccn12,inactive

row,Structure (SMILES),outcome
1,COc1ccc(CC(=O)OCC(=O)Nc2ccc(Br)cc2)cc1,inactive
2,CN1CCN(/N=C/c2ccc(-c3ccc([N+](=O)[O-])cc3Cl)o2)CC1,inactive
3,O=C(Nc1ccc2c(c1)CCC2)c1ccc(Br)o1,inactive
4,COC(=O)COc1cccc(NC(=O)c2cccc(C)c2)c1,inactive
5,CCCCN(C)C(=O)c1cc2cc3ccc(OC)cc3nc2s1,inactive
6,O=C(Nc1cccc([N+](=O)[O-])c1)C1COc2ccccc2O1 (configuration not stated),inactive
7,O=C(N/N=C/c1ccc(OC(=O)c2ccco2)cc1)c1ccccn1,inactive
8,Cc1ccc(OC(=O)CCS(=O)(=O)c2ccc(C)cc2)cc1,inactive
9,CC1=NN(C(=O)c2ccc(Br)cc2)C(O)(c2ccccc2)C1 (configuration not stated),inactive
10,CC1(c2nnc(-c3ccc(F)cc3)o2)CC(c2cccc(Cl)c2)=NO1 (configuration not stated),inactive
11,COc1cccc(COC(=O)CCNC(=O)c2ccc(Br)cc2)c1OC,inactive
12,CCOc1cc(-c2sc(Nc3cc(C)ccc3OC)n[n+]2-c2ccccc2)ccc1OC,inactive
13,CN1CCN(c2cc3c(cc2F)c(=O)c(C(=O)O)cn3CCF)CC1,inactive
14,Cc1ccccc1C(=O)NN1CC(C(=O)OCc2ccc(Cl)c(Cl)c2)CC1=O (configuration not stated),inactive
15,CCCOC(=O)c1ccc(OC(=O)c2ccco2)cc1,inactive
16,O=C(COc1ccc([N+](=O)[O-])cc1)NNC(=O)c1cccs1,inactive
17,COc1ccc(OCCOC(=O)c2cccs2)cc1,inactive
18,C/C(=N\NC(=O)c1ccco1)c1cc(Cl)sc1Cl,inactive
19,CCc1ccc(OCCCC(=O)NCc2ccco2)cc1,inactive
20,COc1ccc(NC(=O)C(=O)NNC(=O)C(C)Oc2ccc(Cl)cc2Cl)cc1 (configuration not stated),inactive
21,COc1ccc(OCCC(=O)OCC(=O)Nc2ccc(Br)cc2)cc1,inactive
